In PubChem BioAssay (NCI) one finds growth inhibition data, which are given here for eight molecules.

A short description of assay [1]: NCI Yeast Anticancer Drug Screen. Data for the rad50 strain (AID 155).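 Also: 0% = growth of vehicle-only cultures of the same strain.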 The following applies: S. cerevisiae rad50 strain growth inhibition, stronger effect = higher value. The procedure, abridged:
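Relative growth inhibition (compound vs vehicle) was measured in yeast with a defined repair-gene alteration.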

Assay [2] in a line: NCI Yeast Anticancer Drug Screen. Data for the mec2-1 strain (AID 157). The following applies: S. cerevisiae mec2-1 strain, stronger effect = higher value. The procedure, abridged:
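Compounds were applied to mec2-1 yeast cells. Their growth was then compared with that of vehicle-treated cultures to give growth inhibition.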

Assay [3] in a line: NCI Yeast Anticancer Drug Screen. Data for the sgs1 mgt1 strain (AID 161).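 Also: 0% = growth of cultures given vehicle only.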 To be noted: S. cerevisiae sgs1 mgt1 strain, stronger effect = higher value. The procedure, abridged: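 This yeast growth screen uses a strain with defined DNA-repair lesions; compound-treated growth is compared with vehicle-treated growth.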
A short description of assay [4]: NCI Yeast Anticancer Drug Screen. Data for the cln2 rad14 strain (AID 165).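 Also: 0% = growth equal to vehicle treated cultures.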 To be noted: S. cerevisiae cln2 rad14 strain, stronger effect = higher value. In outline:
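Strain: cln2 rad14 yeast, altered in cell cycle control and DNA damage repair. Read-out: growth inhibition vs vehicle.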

Assay [5] in a line: NCI Yeast Anticancer Drug Screen. Data for the bub3 strain (AID 167). The following applies: S. cerevisiae bub3 mutant strain, stronger effect = higher value. In outline: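 Screening used yeast with an engineered genetic alteration affecting cell cycle control. Compound-exposed cultures were compared with vehicle cultures, and reduced growth was taken as inhibition.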
A short description of assay [6]: NCI Yeast Anticancer Drug Screen. Data for the mlh1 rad18 strain (AID 175). To be noted: S. cerevisiae mlh1 rad18 strain growth inhibition, stronger effect = higher value. The procedure, abridged:
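A repair-deficient yeast strain is exposed to test compound, and growth is scored relative to vehicle-treated controls.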

Where [7] appears, read: at 5.0 µM (retest, dose inferred, filed as 0.5).
[8] abbreviates: at 50.0 µM (retest, dose inferred, filed as 5.0).

Several values for one entry are separate records, joined by “and”; a condition that tells them apart may be missing. Identical values can stand only once. Compounds without any hit were thinned out: in the full panel of roughly 79,000, 15% have a hit. The source holds several records for some structures; these can differ, active in one and inactive in another. Activity calls are given as the source filed them. Rule as the data show it: active = growth inhibition above about 70%; inactive = the rest.

As to `C[N+]1(C)CCC(c2ccccc2)(c2ccccc2)C(=O)C1`, the growth inhibition in assay [1] (setting [7]) was -12% (inactive); in assay [1] (setting [8]), -8% (inactive); in assay [1] (at 50.0 µM) it was 16.6% (inactive) and 13.2% (inactive); in assay [2] (setting [7]), -15% (inactive); in assay [2] (setting [8]), -3% (inactive); in assay [2] (at 50.0 µM), 9.05% (inactive) and 19.3% (inactive). Further, the growth inhibition is -8% (inactive) in assay [3] (setting [7]); -2% (inactive) in assay [3] (setting [8]); 6.2% (inactive) and 21.8% (inactive) in assay [3] (at 50.0 µM); -9% (inactive) in assay [4] (setting [7]); -11% (inactive) in assay [4] (setting [8]); 47.4% (inactive) and -25.8% (inactive) in assay [4] (at 50.0 µM). Besides, the growth inhibition was -22% (inactive) in assay [5] (setting [7]); -27% (inactive) in assay [5] (setting [8]); -8.9% (inactive) and 8.6% (inactive) in assay [5] (at 50.0 µM); -10% (inactive) in assay [6] (setting [7]); -14% (inactive) in assay [6] (setting [8]); 24.1% (inactive) and -10.6% (inactive) in assay [6] (at 50.0 µM).
Take `Cc1cc(O)c(C(C)C)cc1Cl`: the growth inhibition was 5% (inactive) in assay [1] (setting [7]); 79% (active) in assay [1] (setting [8]); 53.1% (inactive) and 98.7% (active) in assay [1] (at 50.0 µM); 4% (inactive) in assay [2] (setting [7]); 90% (active) in assay [2] (setting [8]); 41% (inactive) and 98.6% (active) in assay [2] (at 50.0 µM). Further, the growth inhibition in assay [3] (setting [7]) is -6% (inactive); in assay [3] (setting [8]), 38% (inactive); in assay [3] (at 50.0 µM), 45.5% (inactive) and 99.2% (active); in assay [4] (setting [7]), -4% (inactive); in assay [4] (setting [8]) it was 48% (inactive); in assay [4] (at 50.0 µM), 4.75% (inactive) and 79.6% (active). Further, the growth inhibition in assay [5] (setting [7]) is -4% (inactive); in assay [5] (setting [8]), 98% (active); in assay [5] (at 50.0 µM) it was 13.2% (inactive) and 97.5% (active); in assay [6] (setting [7]), 7% (inactive); in assay [6] (setting [8]) it was 84% (active); in assay [6] (at 50.0 µM), 26.8% (inactive) and 98.8% (active).
Regarding `O=[N+]([O-])c1c(Br)cc(Br)c2c1Nc1c(ccc(Cl)c1Cl)S2`, the growth inhibition in assay [1] (setting [7]) is 14% (inactive); in assay [1] (setting [8]), 94% (active); in assay [1] (at 50.0 µM), 96.5% (active); in assay [2] (setting [7]), 26% (inactive); in assay [2] (setting [8]), 95% (active); in assay [2] (at 50.0 µM) it was 96.7% (active). The growth inhibition in assay [3] (setting [7]) is 13% (inactive); in assay [3] (setting [8]), 95% (active); in assay [3] (at 50.0 µM), 96.4% (active); in assay [4] (setting [7]), 20% (inactive); in assay [4] (setting [8]), 93% (active); in assay [4] (at 50.0 µM), 94.2% (active). In addition, the growth inhibition in assay [5] (setting [7]) was 28% (inactive); in assay [5] (setting [8]) it was 95% (active); in assay [5] (at 50.0 µM), 94.8% (active); in assay [6] (setting [7]), 39% (inactive); in assay [6] (setting [8]), 95% (active); in assay [6] (at 50.0 µM) it was 95.3% (active).
For the molecule `CCCCCCCCCCCCc1ccc(S(=O)(=O)O)cc1.[Cu+2]`, the growth inhibition in assay [1] (setting [7]) is -6% (inactive); in assay [1] (setting [8]), 88% (active); in assay [1] (at 50.0 µM) it was 90.3% (active); in assay [2] (setting [7]), 14% (inactive); in assay [2] (setting [8]) it was 70% (active); in assay [2] (at 50.0 µM) it was 64.9% (inactive). In addition, the growth inhibition was 6% (inactive) in assay [3] (setting [7]); 97% (active) in assay [3] (setting [8]); 41.2% (inactive) in assay [3] (at 50.0 µM); 2% (inactive) in assay [4] (setting [7]); 81% (active) in assay [4] (setting [8]); 17.3% (inactive) in assay [4] (at 50.0 µM). Further, the growth inhibition is -9% (inactive) in assay [5] (setting [7]); 82% (active) in assay [5] (setting [8]); 43.8% (inactive) in assay [5] (at 50.0 µM); 15% (inactive) in assay [6] (setting [7]); 93% (active) in assay [6] (setting [8]); 66% (inactive) in assay [6] (at 50.0 µM).
With `O=C(Nc1cc(-c2ccccc2)[nH]n1)c1ccccc1F`, the growth inhibition in assay [1] (setting [7]) is 41% (inactive); in assay [1] (setting [8]), 59% (inactive); in assay [1] (at 50.0 µM), 88.1% (active); in assay [2] (setting [7]), 35% (inactive); in assay [2] (setting [8]), 69% (inactive); in assay [2] (at 50.0 µM) it was 86% (active). The growth inhibition in assay [3] (setting [7]) was 39% (inactive); in assay [3] (setting [8]) it was 83% (active); in assay [3] (at 50.0 µM), 92.8% (active); in assay [4] (setting [7]), 30% (inactive); in assay [4] (setting [8]), 54% (inactive); in assay [4] (at 50.0 µM), 66.5% (inactive). Moreover, the growth inhibition in assay [5] (setting [7]) is 42% (inactive); in assay [5] (setting [8]), 55% (inactive); in assay [5] (at 50.0 µM) it was 89.3% (active); in assay [6] (setting [7]) it was 43% (inactive); in assay [6] (setting [8]), 86% (active); in assay [6] (at 50.0 µM), 89.6% (active).
As for `O=C1CSC(=S)N1c1ccc(Cl)c(C(F)(F)F)c1`, the growth inhibition is -1% (inactive) in assay [1] (setting [7]); 36% (inactive) in assay [1] (setting [8]); 97.5% (active) in assay [1] (at 50.0 µM); 0% (inactive) in assay [2] (setting [7]); 11% (inactive) in assay [2] (setting [8]); 97.7% (active) in assay [2] (at 50.0 µM). Also, the growth inhibition in assay [3] (setting [7]) is 6% (inactive); in assay [3] (setting [8]), 97% (active); in assay [3] (at 50.0 µM), 98.9% (active); in assay [4] (setting [7]), -4% (inactive); in assay [4] (setting [8]) it was -10% (inactive); in assay [4] (at 50.0 µM) it was 58.4% (inactive). Besides, the growth inhibition in assay [5] (setting [7]) was -6% (inactive); in assay [5] (setting [8]), 56% (inactive); in assay [5] (at 50.0 µM), 98.5% (active); in assay [6] (setting [7]) it was 11% (inactive); in assay [6] (setting [8]), 95% (active); in assay [6] (at 50.0 µM) it was 98.3% (active).
For the molecule `Oc1cc2c3c(c1)c1cc4c(cc1c[n+]3CC2)OCO4`, the growth inhibition in assay [1] (setting [7]) is 42% (inactive) and 11% (inactive); in assay [1] (setting [8]) it was 72% (active) and 56% (inactive); in assay [1] (at 50.0 µM) it was -22.4% (inactive) and 52% (inactive); in assay [2] (setting [7]) it was 36% (inactive) and 10% (inactive); in assay [2] (setting [8]) it was 57% (inactive) and 41% (inactive); in assay [2] (at 50.0 µM), -44.9% (inactive) and 33.4% (inactive). For the same molecule, the growth inhibition in assay [3] (setting [7]) is 64% (inactive) and 33% (inactive); in assay [3] (setting [8]), 85% (active) and 63% (inactive); in assay [3] (at 50.0 µM), -5.25% (inactive) and 50.9% (inactive); in assay [4] (setting [7]), 59% (inactive) and 28% (inactive); in assay [4] (setting [8]), 74% (active) and 39% (inactive); in assay [4] (at 50.0 µM), 0.95% (inactive) and 43.3% (inactive). Moreover, the growth inhibition in assay [5] (setting [7]) is 63% (inactive) and 23% (inactive); in assay [5] (setting [8]), 84% (active) and 60% (inactive); in assay [5] (at 50.0 µM), -36.8% (inactive) and 31.2% (inactive); in assay [6] (setting [7]), 30% (inactive) and 7% (inactive); in assay [6] (setting [8]) it was 65% (inactive) and 57% (inactive); in assay [6] (at 50.0 µM) it was -30.6% (inactive) and 53% (inactive).
`NNc1ccc2ccccc2c1`: the growth inhibition is 28% (inactive) in assay [1] (setting [7]); 86% (active) in assay [1] (setting [8]); 97.2% (active) and 22.5% (inactive) in assay [1] (at 50.0 µM); 4% (inactive) in assay [2] (setting [7]); 56% (inactive) in assay [2] (setting [8]); 85.6% (active) and 2.95% (inactive) in assay [2] (at 50.0 µM). The growth inhibition is 13% (inactive) in assay [3] (setting [7]); 57% (inactive) in assay [3] (setting [8]); 95.5% (active) and 26.1% (inactive) in assay [3] (at 50.0 µM); 16% (inactive) in assay [4] (setting [7]); 30% (inactive) in assay [4] (setting [8]); 90.2% (active) and 29.1% (inactive) in assay [4] (at 50.0 µM). Further, the growth inhibition in assay [5] (setting [7]) is 16% (inactive); in assay [5] (setting [8]), 77% (active); in assay [5] (at 50.0 µM) it was 91.2% (active) and 21.1% (inactive); in assay [6] (setting [7]) it was 33% (inactive); in assay [6] (setting [8]) it was 91% (active); in assay [6] (at 50.0 µM), 97.2% (active) and 25.7% (inactive).
